Eleven compounds from ChEMBL document CHEMBL3988442, “University of Dundee, Small-Polar-MMV Screening Library” (2021) can be followed below.

For some of these results: Potency and affinity values are given separately.

Holding throughout (design): scale not given: direction of the effect not stated beside the values
The target in test [1] is Protein translocase subunit SecA (Escherichia coli (strain K12)) (UniProt P10408). Description: Assay to Identify E. coli SecA ATPase Inhibitors. The test is classed as functional. The settings on record: 30 µM.
Test [2] deals with T1, Ubiquitin-activating enzyme e1, putative (Leishmania donovani (strain BPK282A1)) (UniProt E9BSI1).
T1 sequence (whole entry): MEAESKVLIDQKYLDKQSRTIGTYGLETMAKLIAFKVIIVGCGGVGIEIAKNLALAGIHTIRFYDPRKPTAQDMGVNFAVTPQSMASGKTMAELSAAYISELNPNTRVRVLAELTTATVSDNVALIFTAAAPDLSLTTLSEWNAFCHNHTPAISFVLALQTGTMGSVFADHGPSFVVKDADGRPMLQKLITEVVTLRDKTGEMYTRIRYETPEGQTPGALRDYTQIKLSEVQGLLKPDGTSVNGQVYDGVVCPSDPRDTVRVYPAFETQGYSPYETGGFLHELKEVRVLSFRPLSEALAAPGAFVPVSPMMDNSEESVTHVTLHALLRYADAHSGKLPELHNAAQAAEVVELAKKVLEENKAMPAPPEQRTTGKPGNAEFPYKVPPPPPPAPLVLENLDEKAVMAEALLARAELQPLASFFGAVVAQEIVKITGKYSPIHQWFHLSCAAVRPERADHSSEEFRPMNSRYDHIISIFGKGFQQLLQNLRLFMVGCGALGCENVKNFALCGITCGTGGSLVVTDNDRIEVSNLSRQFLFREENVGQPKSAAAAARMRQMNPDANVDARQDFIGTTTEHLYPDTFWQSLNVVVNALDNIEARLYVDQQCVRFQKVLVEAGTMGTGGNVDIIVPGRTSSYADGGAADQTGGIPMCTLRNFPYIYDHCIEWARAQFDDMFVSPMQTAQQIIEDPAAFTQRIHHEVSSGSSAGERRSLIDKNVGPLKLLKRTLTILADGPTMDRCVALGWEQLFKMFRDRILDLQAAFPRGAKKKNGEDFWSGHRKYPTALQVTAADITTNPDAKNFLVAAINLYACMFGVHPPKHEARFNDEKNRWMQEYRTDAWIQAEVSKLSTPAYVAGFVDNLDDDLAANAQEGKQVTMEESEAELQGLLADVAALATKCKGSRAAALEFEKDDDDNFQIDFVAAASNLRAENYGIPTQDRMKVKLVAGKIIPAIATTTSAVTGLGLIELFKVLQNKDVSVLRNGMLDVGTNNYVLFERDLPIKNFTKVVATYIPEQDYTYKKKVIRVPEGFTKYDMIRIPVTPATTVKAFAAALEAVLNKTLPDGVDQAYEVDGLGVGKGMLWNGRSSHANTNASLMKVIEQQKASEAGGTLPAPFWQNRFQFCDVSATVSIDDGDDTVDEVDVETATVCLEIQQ
Description: Leishmania donovani Ubiquitin Activating Enzyme (LdE1). The class given is functional. The settings on record: 30 µM.

The target of test [3] is AMP-activated protein kinase, AMPK (Homo sapiens) (UniProt P54646+O43741+P54619+Q9UGJ0+Q9Y478+Q13131+Q9UGI9). Description: AMP-dependent Kinase enzyme assay. An in vitro enzyme assay that detects ADP turnover that is directly proportional to AMPK activity. This uses naive AMPK that is activated during the assay with MK-8722. The class given is functional. To be noted: 30 µM.

For test [4], the target named is Sialic acid-binding Ig-like lectin 9 (Homo sapiens) (UniProt Q9Y336). Description: Hs-Siglec9 ALPHAscreen SOP 20170721. To be noted: 10 µM.
Test [5] deals with Trypanosoma cruzi. Description: Trypanosoma cruzi phosphomannomutase and mannose-1-phosphate guanylyltransferase assay. The test is classed as functional. The settings on record: 10 µM.
Test [6] concerns the target T2, Arginase-2, mitochondrial (Homo sapiens) (UniProt P78540).
T2 sequence (whole entry): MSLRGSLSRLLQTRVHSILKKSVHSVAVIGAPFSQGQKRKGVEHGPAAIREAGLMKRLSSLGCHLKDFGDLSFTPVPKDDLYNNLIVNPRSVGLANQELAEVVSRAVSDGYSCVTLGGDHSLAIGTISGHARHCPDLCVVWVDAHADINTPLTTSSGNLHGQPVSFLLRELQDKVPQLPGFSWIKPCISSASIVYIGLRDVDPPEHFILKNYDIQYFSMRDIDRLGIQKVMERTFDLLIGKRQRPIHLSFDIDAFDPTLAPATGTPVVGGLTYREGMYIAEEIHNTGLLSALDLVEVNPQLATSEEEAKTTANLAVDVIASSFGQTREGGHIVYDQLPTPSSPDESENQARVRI
Description: in vitro enzyme assay to detect the production of urea directly proportional to the activity of Arginase II. Further: in the data most compounds retested in dose-response had high values. The settings on record: 33.3 µM. The test is classed as functional.

For test [7], the target named is T3, Proteasome subunit beta (Trypanosoma cruzi) (UniProt O96673).
T3 sequence (whole entry): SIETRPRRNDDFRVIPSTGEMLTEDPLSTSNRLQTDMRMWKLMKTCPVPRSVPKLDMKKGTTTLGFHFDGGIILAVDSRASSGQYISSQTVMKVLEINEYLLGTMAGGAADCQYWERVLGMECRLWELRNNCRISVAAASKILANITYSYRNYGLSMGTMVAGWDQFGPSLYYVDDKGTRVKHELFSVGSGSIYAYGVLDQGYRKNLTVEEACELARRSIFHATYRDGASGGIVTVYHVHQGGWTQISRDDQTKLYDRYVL
Description: Trypanosoma cruzi proteasome chymotrypsin-like activity (TcProtChymo) assay. Further: in the data most compounds retested in dose-response had high values. The settings on record: 9.37 µM. The class given is functional.

Test [8] is filed under the species Homo sapiens. Description: To identify inhibition of the IFN signalling (Jak-Stat) pathway via expression of an eGFP reporter gene under the control of an IFN-stimulated response element (ISRE) containing MxA promoter. The test is classed as functional. The settings on record: 30 µM.
Test [9] concerns the target T4, Tyrosyl-tRNA synthetase, putative (Trypanosoma cruzi (strain CL Brener)) (UniProt Q4DSP6).
T4 sequence (whole entry): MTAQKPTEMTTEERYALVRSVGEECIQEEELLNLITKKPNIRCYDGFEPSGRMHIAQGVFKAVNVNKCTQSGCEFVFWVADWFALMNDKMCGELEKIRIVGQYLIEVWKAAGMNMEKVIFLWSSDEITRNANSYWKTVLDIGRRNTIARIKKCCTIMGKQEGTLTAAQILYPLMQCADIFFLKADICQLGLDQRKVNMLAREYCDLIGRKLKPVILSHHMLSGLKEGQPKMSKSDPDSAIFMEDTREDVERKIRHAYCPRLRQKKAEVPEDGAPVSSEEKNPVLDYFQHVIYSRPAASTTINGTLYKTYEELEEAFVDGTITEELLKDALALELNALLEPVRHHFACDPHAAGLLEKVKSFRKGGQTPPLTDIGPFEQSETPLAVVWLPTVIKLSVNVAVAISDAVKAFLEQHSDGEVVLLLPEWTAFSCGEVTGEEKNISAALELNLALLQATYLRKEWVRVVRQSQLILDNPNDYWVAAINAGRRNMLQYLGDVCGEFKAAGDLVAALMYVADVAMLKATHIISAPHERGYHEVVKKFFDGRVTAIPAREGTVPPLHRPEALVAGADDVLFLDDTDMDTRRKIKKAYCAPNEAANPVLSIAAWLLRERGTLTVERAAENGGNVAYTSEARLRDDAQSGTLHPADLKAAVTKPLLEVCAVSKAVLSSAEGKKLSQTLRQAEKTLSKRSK
Description: Trypanosoma cruzi tyrosyl tRNA synthetase (TcYRS) _High Tyrosine SOP. Further: in the data most compounds retested in dose-response had high values. To be noted: 30 µM. The test is classed as functional.

Test [10] addresses T4, Tyrosyl-tRNA synthetase, putative (Trypanosoma cruzi (strain CL Brener)). Description: Trypanosoma cruzi tyrosyl tRNA synthetase (TcYRS) SOP. The settings on record: 30 µM. The test is classed as functional.
Test [11] has as its target Chromo domain-containing protein 1 (Saccharomyces cerevisiae (strain ATCC 204508 / S288c) (Baker's yeast)) (UniProt P32657). Description: ScCHD-1 Enzyme Inhibition Assay. Further: in the data most compounds retested in dose-response had high values. The test is classed as functional. The settings on record: 30 µM.

Sequence of Sialic acid-binding Ig-like lectin 9 (Homo sapiens) (Q9Y336 whole entry): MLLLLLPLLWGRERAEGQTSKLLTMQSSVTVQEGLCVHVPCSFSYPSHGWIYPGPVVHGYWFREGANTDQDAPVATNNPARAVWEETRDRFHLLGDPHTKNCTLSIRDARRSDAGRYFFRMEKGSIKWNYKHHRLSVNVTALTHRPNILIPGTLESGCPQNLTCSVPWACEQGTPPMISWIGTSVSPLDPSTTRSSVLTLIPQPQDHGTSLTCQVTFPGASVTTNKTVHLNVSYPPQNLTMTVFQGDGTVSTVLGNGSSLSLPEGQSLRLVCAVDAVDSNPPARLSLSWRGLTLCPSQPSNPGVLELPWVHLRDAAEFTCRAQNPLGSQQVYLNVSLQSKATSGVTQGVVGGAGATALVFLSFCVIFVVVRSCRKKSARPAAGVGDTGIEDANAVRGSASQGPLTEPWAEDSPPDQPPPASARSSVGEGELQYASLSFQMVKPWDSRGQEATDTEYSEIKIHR
Sequence of Protein translocase subunit SecA (Escherichia coli (strain K12)) (P10408 whole entry): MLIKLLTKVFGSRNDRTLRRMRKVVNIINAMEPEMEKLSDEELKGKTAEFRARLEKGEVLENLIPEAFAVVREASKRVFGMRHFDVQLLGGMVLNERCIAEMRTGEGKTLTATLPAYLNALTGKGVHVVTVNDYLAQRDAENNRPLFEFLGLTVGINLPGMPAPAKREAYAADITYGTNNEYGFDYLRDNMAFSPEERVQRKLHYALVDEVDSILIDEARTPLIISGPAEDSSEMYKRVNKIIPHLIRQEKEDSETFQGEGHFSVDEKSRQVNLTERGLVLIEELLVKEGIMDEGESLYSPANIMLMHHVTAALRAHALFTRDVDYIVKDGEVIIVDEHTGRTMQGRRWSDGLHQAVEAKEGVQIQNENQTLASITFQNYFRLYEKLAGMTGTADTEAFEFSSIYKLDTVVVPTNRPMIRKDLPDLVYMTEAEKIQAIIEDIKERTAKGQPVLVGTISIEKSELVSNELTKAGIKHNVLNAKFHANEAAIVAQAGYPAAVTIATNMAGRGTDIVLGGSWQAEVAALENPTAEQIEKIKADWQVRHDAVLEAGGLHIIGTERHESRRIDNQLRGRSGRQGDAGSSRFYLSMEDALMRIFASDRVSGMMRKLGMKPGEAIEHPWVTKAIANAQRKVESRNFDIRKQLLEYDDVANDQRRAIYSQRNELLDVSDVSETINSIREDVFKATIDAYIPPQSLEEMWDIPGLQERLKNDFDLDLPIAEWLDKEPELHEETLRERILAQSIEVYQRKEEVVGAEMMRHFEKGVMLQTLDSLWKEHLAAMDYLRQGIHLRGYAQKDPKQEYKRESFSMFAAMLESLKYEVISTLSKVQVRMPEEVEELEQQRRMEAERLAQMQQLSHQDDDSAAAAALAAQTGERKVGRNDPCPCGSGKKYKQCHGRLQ
Sequence of Chromo domain-containing protein 1 (Saccharomyces cerevisiae (strain ATCC 204508 / S288c) (Baker's yeast)) (P32657 whole entry, the tested form may be a part): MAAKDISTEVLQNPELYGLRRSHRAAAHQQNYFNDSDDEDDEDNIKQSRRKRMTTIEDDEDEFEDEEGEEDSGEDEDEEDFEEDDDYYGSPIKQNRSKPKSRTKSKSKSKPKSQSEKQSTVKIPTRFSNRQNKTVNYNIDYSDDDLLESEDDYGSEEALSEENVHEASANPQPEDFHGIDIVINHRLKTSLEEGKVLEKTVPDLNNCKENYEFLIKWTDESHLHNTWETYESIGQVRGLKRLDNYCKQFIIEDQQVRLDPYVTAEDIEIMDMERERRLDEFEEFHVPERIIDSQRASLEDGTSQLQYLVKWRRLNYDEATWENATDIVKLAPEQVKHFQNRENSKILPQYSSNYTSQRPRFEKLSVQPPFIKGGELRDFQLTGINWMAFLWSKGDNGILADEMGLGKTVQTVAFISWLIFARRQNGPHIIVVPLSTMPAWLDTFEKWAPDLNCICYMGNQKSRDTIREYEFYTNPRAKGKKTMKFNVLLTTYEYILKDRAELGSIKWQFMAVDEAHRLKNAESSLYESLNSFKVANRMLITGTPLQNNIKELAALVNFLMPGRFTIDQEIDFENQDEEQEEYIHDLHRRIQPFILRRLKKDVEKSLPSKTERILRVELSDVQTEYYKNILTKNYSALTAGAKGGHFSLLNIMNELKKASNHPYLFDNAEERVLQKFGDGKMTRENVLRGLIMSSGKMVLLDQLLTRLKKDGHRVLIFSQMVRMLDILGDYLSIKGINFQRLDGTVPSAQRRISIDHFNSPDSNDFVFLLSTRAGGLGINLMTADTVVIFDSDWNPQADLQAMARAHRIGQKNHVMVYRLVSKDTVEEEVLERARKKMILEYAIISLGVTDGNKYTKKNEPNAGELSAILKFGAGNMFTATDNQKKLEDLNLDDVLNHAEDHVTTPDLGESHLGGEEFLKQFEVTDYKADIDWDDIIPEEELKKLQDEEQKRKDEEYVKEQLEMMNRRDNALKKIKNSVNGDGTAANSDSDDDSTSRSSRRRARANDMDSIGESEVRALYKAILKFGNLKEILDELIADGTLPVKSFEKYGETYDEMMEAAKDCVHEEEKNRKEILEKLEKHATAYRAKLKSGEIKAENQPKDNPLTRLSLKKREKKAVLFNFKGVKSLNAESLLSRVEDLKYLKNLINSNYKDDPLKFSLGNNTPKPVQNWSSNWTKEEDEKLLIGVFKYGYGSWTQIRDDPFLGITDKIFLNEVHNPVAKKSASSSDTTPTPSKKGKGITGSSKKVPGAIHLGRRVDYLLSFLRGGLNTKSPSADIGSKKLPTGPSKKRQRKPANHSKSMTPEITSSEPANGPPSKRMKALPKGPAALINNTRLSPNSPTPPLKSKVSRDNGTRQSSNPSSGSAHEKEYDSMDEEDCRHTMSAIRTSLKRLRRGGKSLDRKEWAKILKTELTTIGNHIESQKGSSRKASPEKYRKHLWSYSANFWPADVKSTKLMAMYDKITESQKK

Regarding `N#Cc1ccc(S(=O)(=O)NC(=O)C2CC2)c(C(F)(F)F)c1`, the Percent Effect in test [1] is -6.08%; in test [2], 21.6%; in test [3], -10.9%; in test [4], 20.8%; in test [5], 4.81%; in test [6], -6.41%. The Percent Effect is 6.49% in test [7]; 7.08% in test [8]; 6.4% in test [9]; 23.5% in test [10]; -7.62% in test [11].

`COc1ccc(CN2CC[C@@H](O)[C@@H]2Cc2ccccc2)cc1`: the Percent Effect in [1] is -7.82%; in test [2] it was -1.33%; in test [3], 7.1%; in test [4], -1.98%; in [5], -0.589%; in [6], -6.16%. Also, the Percent Effect is 0.924% in test [7]; 9.5% in [8]; -3.17% in [9]; -2.56% in test [10]; -5.37% in test [11].

Turning to `CC(C)c1nc(CN2CCN(CC3CCCO3)CC2)cs1` (stereo unspecified), the Percent Effect in test [1] is 1.19%; in [2], 10.4%; in test [3], -7.85%; in [4] it was -14%; in test [5] it was -1.47%; in [6], 6.95%. Further, the Percent Effect in test [7] was 14.8%; in test [8], 17.1%; in [9], 4.76%; in test [10] it was 9.41%; in [11] it was -15.6%.

In the case of `COCc1nn(C(C)C)c2c1CCN(Cc1cccs1)C2`, the Percent Effect is -0.481% in test [1]; 11% in test [2]; 1.5% in [3]; 8.32% in test [4]; 0.198% in test [5]; -0.798% in test [6]. Besides, the Percent Effect in test [7] is 12.4%; in [8] it was -11.8%; in test [9], 7.29%; in test [10], 16.1%; in test [11], -1.6%.

In the case of `Cc1ccc(S(=O)(=O)NC(=O)c2cccc(OCC(N)=O)c2)s1`, the Percent Effect is -3.68% in test [1]; 20.2% in test [2]; -5.82% in [3]; -5.61% in [4]; 0.0944% in test [5]; 4.18% in test [6]. Further, the Percent Effect in test [7] is 12%; in [8], 4.54%; in test [9], 6.4%; in [10] it was 13.9%; in test [11] it was -5.68%.

As to `CN(C)C(=O)N1CCN(Cc2nnc(C(C)(C)C)o2)CC1`, the Percent Effect in test [1] was -0.665%; in test [2], -5.41%; in test [3], 0.51%; in test [4], 3.54%; in test [5], 0%; in [6], 1.91%. For the same compound, the Percent Effect was 1.55% in test [7]; -1.07% in test [8]; -1.59% in test [9]; 0% in test [10]; -0.0145% in [11].

On to `CCO[C@@H]1CCN(C(=O)c2cscn2)[C@@H]1Cc1cnn(C)c1`, for which the Percent Effect in test [1] is -1.12%; in [2], 0%; in [3], 9.65%; in test [4], 4.98%; in test [5], -5.12%; in test [6] it was 2.1%. Further, the Percent Effect is -1.15% in test [7]; 1.8% in [8]; 2.13% in [9]; 3.85% in test [10]; 1.69% in [11].

Take `CC(C)OCCOCc1cccc(NC(=O)NCCn2ccnc2)c1`: the Percent Effect in test [1] was -0.877%; in test [2] it was 10.4%; in test [3], -2.37%; in test [4] it was 9.62%; in test [5] it was 5.61%; in test [6] it was -1.38%. The Percent Effect is 8.65% in test [7]; -0.82% in test [8]; -1.07% in [9]; 3.7% in [10]; -7.91% in test [11].

Consider `C=Cc1ccc(C(=O)N2CCCC(Nc3ccc(F)cc3)C2)cc1` (stereo unspecified), for which the Percent Effect in test [1] is -3.33%; in [2], 8.11%; in test [3], 2.02%; in [4], 27.7%; in [5], 7.72%; in test [6], 0.952%. Further, the Percent Effect was 3.97% in test [7]; 2.82% in [8]; 2.65% in test [9]; 19.5% in test [10]; -11.2% in test [11].

For `COc1c(CNC(c2ccc(F)cc2)c2nccn2C)c(C)nn1C` (stereo unspecified), the Percent Effect in test [1] is -4.41%; in test [2], 23.7%; in test [3], -3.24%; in test [4], -2.7%; in test [5] it was 10.9%; in test [6] it was -0.383%. Besides, the Percent Effect is 13.4% in test [7]; 10.1% in test [8]; 9.31% in [9]; 29.3% in test [10]; -12.6% in test [11].

Regarding `CC(C)c1cccc(CSc2nnc(CN3CCCC3=O)o2)n1`, the Percent Effect in [1] is 2.49%; in test [2], -2.67%; in test [3], -1.77%; in test [4], -1.76%; in test [5], -0.0974%; in test [6] it was 5.21%. In addition, the Percent Effect in test [7] is -0.174%; in test [8], -2.67%; in [9], 1.64%; in [10], 1.24%; in test [11] it was 0.138%.
